From the supplement of paper PMC3334620
Over roughly 33,000 sequences, “E-score (-0.5 to 0.5)” has its median near -0.013; the highest 2% begin near 0.3. Shown is part of a subset that was picked to be rich in the highest values.

Molecular target: T1, Msn1 (UniProt P22148)
T1 sequence: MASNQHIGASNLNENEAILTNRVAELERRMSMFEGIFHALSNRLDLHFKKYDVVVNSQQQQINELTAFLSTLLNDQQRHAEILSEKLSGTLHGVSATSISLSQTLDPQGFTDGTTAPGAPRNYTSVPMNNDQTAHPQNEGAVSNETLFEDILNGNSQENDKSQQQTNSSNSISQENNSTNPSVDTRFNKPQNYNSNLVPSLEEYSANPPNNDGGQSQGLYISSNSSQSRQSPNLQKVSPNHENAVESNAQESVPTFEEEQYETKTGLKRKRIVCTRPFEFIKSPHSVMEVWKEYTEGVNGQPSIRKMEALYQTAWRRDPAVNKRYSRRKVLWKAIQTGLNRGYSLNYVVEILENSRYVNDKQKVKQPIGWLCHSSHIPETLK
Assay: PBM E-score (8-mer binding enrichment) (E-score (-0.5 to 0.5)); higher = stronger / more preferred TF binding
Conditions: protein concentration: 200 nM; construct: GST-full length
Experimental: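 Universal 'all 10-mer' protein binding microarrays (Agilent AMADID 015681) probed with GST-tagged S. cerevisiae TFs (full-length or DBD) made by in vitro transcription/translation (PURExpress), about 100-200 nM. Bound TF was detected with fluorescent anti-GST. Each ungapped 8-mer (which stands for itself and its reverse complement) is scored by the PBM enrichment score (E-score), a modified Wilcoxon-Mann-Whitney statistic from -0.5 to +0.5, computed with the Universal PBM Analysis Suite. Scale: above 0.35 generally sequence-specific binding.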

Sequence	PBM E-score
ATATGACA	0.304
ACGTCCGA	-0.00037
CAAGTGAA	0.223
TGAGGCCA	-0.117
GCAGACCA	-0.0683
ATCCGAAG	0.0243
GATTCTAA	0.0481
GGACATTA	0.489
AACATGTG	0.0694
CATTTAAC	0.188
CACAAGAA	0.105
TAATGACA	0.307
CGAAGCAC	0.0622
ATGTCCAG	0.457
AATATTGG	-0.0454
ACTTCCCT	-0.185
CTATTCTC	-0.0396
ATACAATA	0.114
AAGTACGG	0.0556
GCCCTTTA	-0.318
GCCGACAA	0.117
ATGCAGTC	-0.186
CCACATAC	0.0664
CGACACGA	0.274
CTCTTGCC	-0.0644
ATGTCCCG	0.474

Sequence	PBM E-score
CCTAGACA	0.0613
ATGACACG	0.214
CCTATCTA	-0.0647
TCTGGAAA	-0.0457
ATGTCTGC	0.286
AATGGACA	0.438
AGGACTAG	0.273
CTCGACAG	-0.14
AGGGTAAG	0.00826
CATCAGTA	0.0122
CAGACATA	0.366
ATGGACCC	-0.0808
GACAATCC	0.355
CGGACGAC	-0.0607
ACGGGCAG	-0.0886
CACCTGAG	-0.0701
AAATGTAT	0.28
CCGACAAC	0.167
TCTAGCAA	0.0862
GGTCCGAA	0.128
AACGACAT	0.417
CGTCTGCA	0.0663
CTCTATGC	-0.0926
AGGAGACG	-0.298
AATTTGTC	0.488
AAGACAGA	0.216

Sequence	PBM E-score
GATACAAC	0.212
TATGGTGA	-0.0581
GTGGAAAC	0.164
ATTAGACA	0.295
CATACAGG	-0.0332
AAAGGCCG	-0.00669
ACAAAACC	0.239
GAGGGTAA	-0.114
TCACAAAA	0.119
CCGCCAGG	-0.117
AATCTACA	0.058
AATGGACT	0.19
AGTTGTGC	-0.273
CTTGTCCA	0.464
AGGTCCAA	-0.00743
GCGAGATA	0.09
AGGATGTA	-0.0489
GCAAATGA	-0.0127
GTGACAAC	0.139
ATCTTCCA	-0.148
GATGGACC	0.0221
TAAGCTCA	-0.0986
CTGTCCTA	0.346
CCCTCGAA	-0.0781
AGGACTTA	0.36
TGTACAAA	0.392

Sequence	PBM E-score
ACAATTGA	0.257
AAGTCCCG	0.283
CCTGGACC	0.0101
ACAGGTGG	-0.0714
GTATGTCA	0.35
CCTCGAAG	0.0737
TAGGGACA	0.484
CGGAGGAA	-0.131
CTTCCAGA	-0.0473
CATTTGTC	0.485
AGTCTCCG	0.159
AGGTCCGA	0.132
ACAAAAGA	0.27
GCAGACAA	0.341
CCGTGTCA	0.121
CCAGACAG	-0.094
CGTGCTGC	-0.144
AAATATAT	0.306
CCGGGATC	0.0583
GAGGGACA	0.447
GCCACACA	-0.0564
CATCTCGA	0.149
AGGTCTCG	-0.156
ACGTCCCG	0.0295
GGTCCAAA	-0.0431
CGTAGCAC	-0.0105

Sequence	PBM E-score
AAGACACG	0.248
GAGATCAC	-0.035
GCGTATCC	-0.037
CAAAATGG	0.133
GTCGTCTA	-0.00305
ATCGAAAT	-0.151
ACACCGTG	-0.05
GAGTACAA	0.262
AGACAAAC	0.446
CGACACAA	0.00596
AAAAGACC	0.00338
ATTTAGAG	0.0544
GCGACAAA	0.355
AGACCCTG	-0.165
CGTGTCGA	0.0442
GACAAAAA	0.466
GATGTCGA	0.0163
CTAATGAC	-0.12
GTATGTAA	0.0384
GCATCCAA	-0.225
TAAGAAAA	0.00824
CAGGACCA	-0.0434
AGGACACA	0.472
GTTGATTA	0.135
CAAGATCC	0.0979
AACTACTT	0.00311

Sequence	PBM E-score
CAACAAAA	0.0735
CAAAACTG	0.127
AAGCAAAG	-0.064
CCCTCTGA	-0.174
GAAAAGTA	0.167
GAACATCC	0.162
ATATTAAA	0.344
CACTACCG	-0.181
ATTGTCCA	0.466
ACTTCGCT	-0.0222
ATCAGGAC	0.307
GACACGGC	0.197
GACATGCA	0.276
ATGTCACC	0.303
CTTACTGC	-0.143
GCATAAAA	0.128
GAAATTAA	0.34
TAAGACCA	-0.13
CTCGATGA	-0.0098
ATAAGGAC	0.369
AACAAGTC	0.103
CTGTGTCC	0.439
GCGGGCAC	-0.0424
AAAGTCGT	0.223
GGGTCCCA	-0.216
GGTGACAC	-0.0303

Sequence	PBM E-score
CAAAGTTG	0.101
CGTCTCAA	0.00785
GAGGACTA	0.0516
AGGACATC	0.477
TATAATCA	0.169
AAGGGACA	0.44
GACGACAA	0.299
GCATGTCA	0.261
GCACGACA	-0.045
ACAATGTA	0.156
AAATGTCT	0.486
CGATGACA	0.314
CATTTGCA	0.0736
ATATCCTG	0.0176
ATTCGCTG	0.00671
GCTCTCAC	-0.29
ACGACATA	0.319
CAGAAGTA	0.104
GACAAACA	0.456
AAAACAAT	0.127
